The supplement of paper PMC8728848
About 410 targets per protein were measured; listed, in parts, are those with the strongest signals and a random draw of the rest.

Legend:
Test in all cases: glycan array binding signal (z-score within array); higher = stronger binding
Settings in all cases: glycan notation: IUPAC condensed, linker removed
[1] = biological target: Fuc(a1-2)Gal(b1-3)GlcNAc(b1-2)Man(a1-3)[Fuc(a1-2)Gal(b1-3)GlcNAc(b1-2)Man(a1-6)]Man(b1-4)GlcNAc(b1-4)GlcNAc
Summary of the method: (§1)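 Glycan array data were curated from 3228 arrays in the Consortium for Functional Glycomics database and kept only where the protein sequence was available. Glycan names were converted to IUPAC-condensed notation, and columns mapping to the same glycan were averaged. The binding signal is a within-array Z-score, averaged across arrays of the same protein sequence at different concentrations or buffers and across linkers. Negative Z-scores can be read as non-binding.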

[2] = biological target: Fuc(a1-2)Gal(b1-4)Glc6S
Summary of the method: as §1

[3] = biological target: Fuc(a1-2)Gal(b1-4)GlcNAc
Summary of the method: as §1

[4] = biological target: Fuc(a1-2)Gal(b1-4)GlcNAc6S
Summary of the method: as §1

[5] = biological target: Fuc(a1-2)Gal(b1-4)[Fuc(a1-3)]GlcNAc
Summary of the method: as §1

[6] = biological target: Fuc(a1-2)Gal(b1-4)[Fuc(a1-3)]GlcNAc(b1-3)Gal(b1-4)[Fuc(a1-3)]GlcNAc
Summary of the method: as §1

[7] = biological target: Fuc(a1-2)Gal(b1-4)[Fuc(a1-3)]GlcNAc(b1-3)Gal(b1-4)[Fuc(a1-3)]GlcNAc(b1-3)Gal(b1-4)[Fuc(a1-3)]GlcNAc
Summary of the method: as §1

[8] = biological target: Fuc(a1-2)Gal6S(b1-4)Glc
Summary of the method: as §1

[9] = biological target: Fuc(a1-2)[Gal(a1-3)]Gal(b1-4)Glc
Summary of the method: as §1

[10] = biological target: Fuc(a1-2)[GalNAc(a1-3)]Gal
Summary of the method: as §1

[11] = biological target: Fuc(a1-2)[GalNAc(a1-3)]Gal(b1-3)GlcNAc(b1-2)Man(a1-3)[Fuc(a1-2)[GalNAc(a1-3)]Gal(b1-3)GlcNAc(b1-2)Man(a1-6)]Man(b1-4)GlcNAc(b1-4)GlcNAc
Summary of the method: as §1

[12] = biological target: Fuc(a1-3)GlcNAc
Summary of the method: as §1

[13] = biological target: Fuc(a1-3)[Gal3S(b1-4)]GlcNAc
Summary of the method: as §1

[14] = biological target: Fuc(a1-4)GlcNAc
Summary of the method: as §1

[15] = biological target: Gal(a1-3)Gal(b1-3)GlcNAc
Summary of the method: as §1

[16] = biological target: Gal(a1-3)Gal(b1-4)[Fuc(a1-3)]GlcNAc(b1-2)Man(a1-3)[Gal(a1-3)Gal(b1-4)[Fuc(a1-3)]GlcNAc(b1-2)Man(a1-6)]Man(b1-4)GlcNAc(b1-4)GlcNAc
Summary of the method: as §1

[17] = biological target: Gal(a1-3)[Gal(a1-4)]Gal(b1-4)GlcNAc
Summary of the method: as §1

[18] = biological target: Gal(a1-4)GlcNAc
Summary of the method: as §1

[19] = biological target: Gal(b1-3)GalNAc
Summary of the method: as §1

[20] = biological target: Gal(b1-4)Glc
Summary of the method: as §1

[21] = biological target: Gal(b1-4)GlcNAc(b1-2)[Gal(b1-4)GlcNAc(b1-6)]Man(a1-6)[Gal(b1-4)GlcNAc(b1-2)Man(a1-3)]Man(b1-4)GlcNAc(b1-4)GlcNAc
Summary of the method: as §1

[22] = biological target: Gal(b1-4)GlcNAc(b1-3)Gal(b1-4)Glc
Summary of the method: as §1

[23] = biological target: Gal(b1-4)GlcNAc(b1-3)GalNAc
Summary of the method: as §1

[24] = biological target: Gal(b1-4)GlcNAc(b1-3)[Gal(b1-4)GlcNAc(b1-6)]GalNAc
Summary of the method: as §1

[25] = biological target: Gal3S(b1-3)GalNAc
Summary of the method: as §1

[26] = biological target: Gal3S(b1-4)[Fuc(a1-3)]Glc
Summary of the method: as §1

[27] = biological target: Gal3S6S(b1-4)GlcNAc6S
Summary of the method: as §1

[28] = biological target: Gal6S(b1-3)GlcNAc6S
Summary of the method: as §1

[29] = biological target: GalNAc(a1-3)Gal
Summary of the method: as §1

[30] = biological target: GalNAc(a1-3)GalNAc(a1-3)Gal(a1-4)Gal(b1-4)GlcNAc
Summary of the method: as §1

[31] = biological target: GalNAc(a1-3)GalNAc(b1-3)Gal(a1-4)Gal(b1-4)GlcNAc
Summary of the method: as §1

[32] = biological target: GlcA(b1-3)GlcNAc
Summary of the method: as §1

[33] = biological target: GlcNAc(a1-4)Gal(b1-3)GlcNAc
Summary of the method: as §1

[34] = biological target: GlcNAc(a1-4)Gal(b1-4)GalNAc
Summary of the method: as §1

[35] = biological target: Kdn(a2-3)Gal(b1-4)GlcNAc
Summary of the method: as §1

[36] = biological target: Man(a1-2)Man(a1-6)[Man(a1-3)]Man(a1-6)[Man(a1-2)Man(a1-2)Man(a1-3)]Man(b1-4)GlcNAc(b1-4)GlcNAc
Summary of the method: as §1

[37] = biological target: Neu5Ac(a2-3)Gal(b1-3)GalNAc
Summary of the method: as §1

[38] = biological target: Neu5Ac(a2-3)Gal(b1-3)GalNAc(b1-4)[Neu5Ac(a2-8)Neu5Ac(a2-3)]Gal(b1-4)Glc
Summary of the method: as §1

[39] = biological target: Neu5Ac(a2-6)Gal(b1-3)GlcNAc(b1-3)[Gal(b1-4)GlcNAc(b1-6)]Gal(b1-4)Glc
Summary of the method: as §1

[40] = biological target: Neu5Ac(a2-6)GalNAc
Summary of the method: as §1

[41] = biological target: Neu5Ac(b2-6)Gal(b1-4)GlcNAc
Summary of the method: as §1

B1: AFL (Aspergillus fumigatus), Q4WW81 (protein)
chain: STPGAQQVLFRTGIAAVNLTNHLRVYFQDVYGSIRESLYEGSWANGTEKNVIGNAKLGSPVAATSKELKHIRVYTLTEGNTLQEFAYDSGTGWYNGGLGGAKFQVAPYSRIAAVFLAGTDALQLRIYAQKPDNTIQEYMWNGDGWKEGTNLGGALPGTGIGATSFRYTDYNGPSIRIWFQTDDLKLVQRAYDPHKGWYPDLVTIFDRAPPRTAIAATSFGAGNSSIYMRIYFVNSDNTIWQVCWDHGKGYHDKGTITPVIQGSEVAIISWGSFANNGPDLRLYFQNGTYISAVSEWVWNRAHGSQLGRSALPPA
glycan array binding signal (z-score) [1]: -0.22 | glycan array binding signal (z-score) [2]: 3.64 | glycan array binding signal (z-score) [3]: 2.94 | glycan array binding signal (z-score) [4]: 3.17 | glycan array binding signal (z-score) [5]: 4.58 | glycan array binding signal (z-score) [6]: 3.88 | glycan array binding signal (z-score) [7]: 4.31 | glycan array binding signal (z-score) [8]: 3.41 | glycan array binding signal (z-score) [9]: -0.359 | glycan array binding signal (z-score) [10]: 1.73 | glycan array binding signal (z-score) [11]: -0.374 | glycan array binding signal (z-score) [12]: 3.8 | glycan array binding signal (z-score) [13]: 0.994 | glycan array binding signal (z-score) [14]: 3.56 | glycan array binding signal (z-score) [15]: -0.384 | glycan array binding signal (z-score) [16]: -0.087 | glycan array binding signal (z-score) [17]: -0.382 | glycan array binding signal (z-score) [18]: -0.385 | glycan array binding signal (z-score) [19]: -0.383 | glycan array binding signal (z-score) [20]: -0.383 | glycan array binding signal (z-score) [21]: -0.356 | glycan array binding signal (z-score) [22]: -0.386 | glycan array binding signal (z-score) [23]: -0.386 | glycan array binding signal (z-score) [24]: -0.382 | glycan array binding signal (z-score) [25]: -0.387 | glycan array binding signal (z-score) [26]: 0.328 | glycan array binding signal (z-score) [27]: -0.381 | glycan array binding signal (z-score) [28]: -0.385 | glycan array binding signal (z-score) [29]: -0.386 | glycan array binding signal (z-score) [30]: -0.4 | glycan array binding signal (z-score) [31]: -0.377 | glycan array binding signal (z-score) [32]: -0.361 | glycan array binding signal (z-score) [33]: -0.377 | glycan array binding signal (z-score) [34]: -0.384 | glycan array binding signal (z-score) [35]: -0.381 | glycan array binding signal (z-score) [36]: -0.376 | glycan array binding signal (z-score) [37]: -0.385 | glycan array binding signal (z-score) [38]: -0.382 | glycan array binding signal (z-score) [39]: -0.383 | glycan array binding signal (z-score) [40]: -0.383 | glycan array binding signal (z-score) [41]: -0.388
